Experimental data: PubChem BioAssay (NCI)
Compounds without any hit were thinned out: in the full panel of roughly 83,000, 20% have a hit.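 Values shown are percent growth following 48 h exposure of cells in 96-well plates to a single concentration of compound; below 10 was considered active.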 Calls of active or inactive are those of the source.

Assays:
Assay in all cases: NCI-60 one-dose screen, 48 h (100 = growth as untreated, 0 = no growth, -100 = all killed)
[1] = test system: SR leukemia; details: 10 µM
[2] = test system: RPMI-8226 leukemia; details: 10 µM
[3] = test system: OVCAR-8 ovarian; details: 10 µM
[4] = test system: OVCAR-5 ovarian; details: 10 µM
[5] = test system: OVCAR-4 ovarian; details: 10 µM
[6] = test system: SK-OV-3 ovarian; details: 10 µM
[7] = test system: IGROV1 ovarian; details: 10 µM
[8] = test system: OVCAR-3 ovarian; details: 10 µM
[9] = test system: HS 578T breast; details: 10 µM
[10] = test system: NCI/ADR-RES ovarian; details: 10 µM
[11] = test system: T-47D breast; details: 10 µM
[12] = test system: BT-549 breast; details: 10 µM
[13] = test system: MDA-MB-435 melanoma; details: 10 µM
[14] = test system: SW-620 colon; details: 10 µM
[15] = test system: MCF7 breast; details: 10 µM unless noted
[16] = test system: HCT-116 colon; details: 10 µM
[17] = test system: HCC-2998 colon; details: 10 µM
[18] = test system: KM12 colon; details: 10 µM

Measured: growth

c1cc2cccc3c4cccc5cccc(c(c1)c23)c54
inactive: [1] 108% | [2] 113% | [3] 112% | [4] 106% | [5] 95.5% | [6] 94.1% | [7] 125% | [8] 108% | [9] 112% | [10] 108% | [11] 90.2% | [12] 104% | [13] 111% | [14] 108% | [15] 84% | [16] 103% | [17] 96.7% | [18] 104%

O=S(=O)(O)c1ccc(O)c2ccccc12
inactive: [1] 84.6% | [2] 94.5% | [3] 113% | [4] 98.7% | [5] 98.3% | [6] 94.1% | [7] 86.1% | [8] 108% | [9] 102% | [10] 98% | [11] 99.4% | [12] 91.6% | [13] 113% | [14] 97.3% | [15] 94.3% | [16] 98.4% | [17] 114% | [18] 102%

O=[N+]([O-])c1cccc(C(F)(F)F)c1
inactive: [1] 127% | [2] 107% | [3] 106% | [4] 97% | [5] 103% | [6] 106% | [7] 105% | [8] 117% | [9] 103% | [10] 106% | [11] 105% | [12] 103% | [13] 107% | [14] 92.6% | [15] 85.4% | [16] 99.1% | [17] 103% | [18] 119%

CCOc1ccc2[nH]c(=S)sc2c1
inactive: [1] 97.7% | [2] 97.1% | [3] 96.4% | [4] 97.6% | [5] 108% | [6] 105% | [7] 88.5% | [8] 117% | [9] 96% | [10] 104% | [11] 94.5% | [12] 107% | [13] 99.3% | [14] 102% | [15] 102% | [16] 105% | [17] 97.9% | [18] 116%

CC(=O)NCc1cc(C)c(C)cc1C
inactive: [1] 97.6% | [2] 88.1% | [3] 104% | [4] 95.5% | [5] 106% | [6] 97.6% | [7] 104% | [8] 101% | [9] 108% | [10] 105% | [11] 89% | [12] 100% | [13] 114% | [14] 107% | [15] 97.4% | [16] 101% | [17] 115% | [18] 95.7%

CN(C)c1ccc(C(c2ccc(O)cc2)c2ccc(N(C)C)cc2)cc1
inactive: [1] 67.5% | [2] 80.1% | [3] 94.1% | [4] 98.6% | [5] 94.9% | [6] 104% | [7] 106% | [8] 92.5% | [9] 91.8% | [10] 93.9% | [11] 59.8% | [12] 103% | [13] 41.8% | [14] 96.5% | [15] 78.6% | [16] 93.9% | [17] 117%

O=[N+]([O-])c1ccc(CO)cc1
inactive: [1] 99.5% | [2] 112% | [3] 109% | [4] 105% | [5] 104% | [6] 93.7% | [7] 112% | [8] 113% | [9] 98.9% | [10] 107% | [11] 88.3% | [12] 105% | [13] 90.3% | [14] 102% | [15] 91.1% | [16] 101% | [17] 96.1%

O=[N+]([O-])c1ccc(-c2ncc(-c3ccc(Br)cc3)o2)cc1
inactive: [1] 124% | [2] 78.8% | [3] 109% | [4] 105% | [5] 97.3% | [6] 112% | [7] 100% | [8] 129% | [9] 129% | [10] 104% | [11] 94.7% | [12] 113% | [13] 108% | [14] 93.5% | [15] 87.4% | [16] 91.4% | [17] 88.2% | [18] 119%

CC1CCC2C(C)(C)C3CC12CC1OC13C (configuration not stated)
inactive: [1] 117% | [2] 108% | [3] 105% | [4] 105% | [5] 99.3% | [6] 103% | [7] 114% | [8] 110% | [9] 103% | [10] 107% | [11] 99.3% | [12] 107% | [13] 107% | [14] 98.8% | [15] 102% | [16] 101% | [17] 127% | [18] 111%

Nc1ccc(N)c([N+](=O)[O-])c1
inactive: [1] 115% | [2] 98.8% | [3] 111% | [4] 104% | [5] 112% | [6] 113% | [7] 113% | [8] 106% | [9] 105% | [10] 107% | [11] 91.3% | [12] 96.9% | [13] 109% | [14] 97.7% | [15] 101% | [16] 99.6% | [17] 106%

COC(=O)c1ccc(NC(=O)CCl)cc1
inactive: [1] 38.7% | [2] 70.4% | [3] 85.5% | [4] 96.4% | [5] 95.4% | [6] 96.7% | [7] 50.6% | [8] 82.4% | [9] 74.9% | [10] 97.1% | [11] 69.7% | [12] 67.9% | [13] 73.8% | [14] 76.6% | [15] 58.3% | [16] 70% | [17] 113%

CC(=O)Nc1c(C)cc(C)cc1C
inactive: [1] 98.7% | [2] 111% | [3] 104% | [4] 115% | [5] 95.9% | [6] 113% | [7] 110% | [8] 102% | [9] 111% | [10] 99.7% | [11] 98.2% | [12] 105% | [13] 102% | [14] 106% | [15] 96.5% | [16] 102% | [17] 104% | [18] 103%

Clc1ccc(-c2n[nH]c3c2Cc2ccccc2-3)cc1Cl
inactive: [1] 112% | [2] 57.9% | [3] 110% | [4] 111% | [5] 99.9% | [6] 99.4% | [7] 63% | [8] 110% | [9] 110% | [10] 95.1% | [11] 29% | [12] 97.6% | [13] 107% | [14] 111% | [15] 35.4% | [16] 90.8% | [17] 92.2%

Cc1cc2nc(CO)[nH]c2cc1C
inactive: [1] 122% | [2] 87.9% | [3] 101% | [4] 100% | [5] 103% | [6] 108% | [7] 108% | [8] 105% | [9] 151% | [10] 107% | [11] 124% | [12] 105% | [13] 109% | [14] 103% | [15] 120% | [16] 108% | [17] 109% | [18] 103%

CCOC(=O)C(CCC(C)C)C(=O)OCC
inactive: [1] 79.7% | [2] 98.8% | [3] 95.6% | [4] 107% | [5] 107% | [6] 106% | [7] 102% | [8] 109% | [9] 115% | [10] 108% | [11] 100% | [12] 104% | [13] 102% | [14] 102% | [15] 97.5% | [16] 108% | [17] 101%

CC(=O)OC1CC2C(C)(C)OC3CC(=O)OCC32C2CCC3(C)C(=CCC3c3ccoc3)C12C (configuration not stated)
inactive: [1] 91.1% | [2] 72.8% | [3] 108% | [4] 95.9% | [5] 105% | [6] 108% | [7] 58.2% | [8] 93.8% | [9] 93.6% | [10] 124% | [11] 88.3% | [12] 126% | [13] 97.8% | [14] 112% | [15] 87.8% | [16] 106% | [17] 80.7% | [18] 98.9%

Cc1ccc(C(=O)N/N=C/c2ccc3c(c2)OCO3)cc1
inactive: [1] 78% | [2] 94.3% | [3] 102% | [4] 103% | [5] 99.5% | [6] 93.4% | [7] 105% | [8] 116% | [9] 115% | [10] 91.3% | [11] 94.7% | [12] 107% | [13] 92.7% | [14] 106% | [15] 103% | [16] 92.4% | [17] 96%

CCN=c1cc2sc3cc(NCC)c(C)cc3nc-2cc1C
active: [2] 2.43% | [3] -16.3% | [8] -33.8% | [11] -1.96% | [13] -35.1% | [14] 0.622% | [15] -11.5% | [16] 7.17% | [18] -1.68%
inactive: [1] 13.4% | [4] 27.5% | [5] 17.2% | [6] 16.1% | [7] 15.2% | [9] 50.8% | [10] 19.9% | [12] 36.4% | [17] 30.7%
